CYP2C9 act = CYP2C9 (human) activation | activation factor at 5 µM | P11712 | 1.4% of 96,000 active | recombinant CYP2C9, luciferin-H conversion, luminescence; stronger effect = higher value; factor 1 = untreated enzyme, 0 = blocked;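 active = activation factor of 2 or more for CYP2C9 at a 5 µM dose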;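 note: 0 = sulfaphenazole-blocked wells and 1 = vehicle-only wells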
Target sequence (P11712 whole entry, looked up): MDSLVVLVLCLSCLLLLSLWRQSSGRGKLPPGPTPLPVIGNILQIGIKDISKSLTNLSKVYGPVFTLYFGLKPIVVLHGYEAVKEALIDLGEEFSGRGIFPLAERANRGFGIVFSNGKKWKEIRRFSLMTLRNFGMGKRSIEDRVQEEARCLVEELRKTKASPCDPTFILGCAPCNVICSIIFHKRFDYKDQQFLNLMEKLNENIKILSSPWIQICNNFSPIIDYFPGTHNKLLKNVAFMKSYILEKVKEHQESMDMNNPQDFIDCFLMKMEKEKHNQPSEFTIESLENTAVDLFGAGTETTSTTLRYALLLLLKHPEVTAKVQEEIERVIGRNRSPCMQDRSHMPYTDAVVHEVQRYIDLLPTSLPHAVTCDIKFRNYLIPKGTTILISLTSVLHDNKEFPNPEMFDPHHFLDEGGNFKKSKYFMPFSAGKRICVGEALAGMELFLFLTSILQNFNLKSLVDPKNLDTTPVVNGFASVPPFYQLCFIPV
CYP2C19 act = cytochrome P450 2C19 (human) activation; 96,000 tested, under 10 active; P33261; recombinant CYP2C19, luciferin-H EGE luminescence; stronger effect = higher value; 0 = fully inhibited enzyme, 1 = untreated enzyme; activation factor at 5 µM;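 active = activation factor of at least 2 at 5 µM in the primary screen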;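 note: 0 = wells with 2.5 mM tranylcypromine and 1 = vehicle-only wells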
MRP1 act = MRP-1 activation; H69AR cells + doxorubicin, viability rescue, CellTiter-Glo; viability increase, % at 10 µM; 0.61% of 140,000 active;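 active = viability gain under doxorubicin at or above a set limit, the compound median plus 3 SD, cut at about 4.7% in these data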;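 note: MRP-1 overexpressing cells given doxorubicin 25 µM after compound pretreatment; 18-22 h compound pretreatment then 72 h with doxorubicin before readout; 0% = doxorubicin-only wells and 100% = vehicle-treated cells without doxorubicin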
MRP resist rev = MRP-mediated drug resistance reversal | differential viability (reversal), % at 10 µM | 0.04% of 85,000 active | H69AR cells + 2 uM doxorubicin, CellTiter-Glo, 72 h;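 active = viability drop by adding the cancer drug above about 55%, with treated viability meeting a 40% cutoff, limit read from the data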;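 note: viability without doxorubicin minus viability with 2 µM doxorubicin for each compound; larger differential means the compound sensitizes cells more to doxorubicin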
CYP2C9 inh = human CYP2C9 inhibition | P11712 | CYP2C9 Supersomes, luciferin-H conversion, luminescence | 20% of 96,000 active | inhibition, % at 5 µM | AID 777;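 active = blocking of liver enzyme CYP2C9 beyond about 50% at 5 µM, limit read from the data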
CYP2C19 inh = inhibitors of human CYP2C19 | P33261 | CYP2C19 Supersomes, luciferin-H EGE luminescence, 30 min | inhibition, % at 5 µM | 21% of 96,000 active;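 active = CYP2C19 inhibition above a set limit at 5 µM in the primary screen, cut at about 50% in these data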;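 note: plate controls were negative control wells for no effect and 2.5 mM tranylcypromine positive control for full effect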
* hit, by the source's call; . = not tested or not shown. The list is not random: actives were taken first. Their share in the collection is about 21%.

SMILES	CYP2C9 act	CYP2C19 act	MRP1 act	MRP resist rev	CYP2C9 inh	CYP2C19 inh
CCOc1ccc(S(=O)(=O)Nc2nc3ccccc3nc2N2CCN(C)CC2)cc1	0.4	0.8	-2.3	4.8	56.3*	18.1
CC(=O)Nc1cccc(-c2nnc(SCC(=O)N3CCCCC3)n2C)c1	.	.	-3.0	.	.	.
O=C(CCn1c(=S)[nH]c2ccccc2c1=O)NCCCN1CCOCC1	1	1	-0.5	.	-2.9	-2.9
COc1ccc(-c2ccc(-c3nnc(-c4ccncc4)o3)cc2)cc1	0.7	0.5	1.5	0.2	35.0	52.9*
CCOc1ccc(-c2cc(NC(=O)Cn3ncc4c3-c3ccccc3OC4)on2)cc1OCC	1.1	0.3	-2.1	-0.9	-14.4	65.3*
Cc1ccc(C(=O)NCc2ccc3c(c2)OCO3)cc1N1CCCC1=O	0.9	1	-1.0	4.8	8.4	-4.4
O=C(CN1C(=O)CCSc2ccccc21)Nc1ccccc1	0.3	0.1	-2.5	-13.3	70.3*	91.5*
COc1ccc(OC)c(N2Cc3cc(C)c(C)cc3C2)c1	0.1	1	-0.9	2.0	88.5*	1.6
c1cncc(-c2nn3c(Cn4nnc5ccccc54)nnc3s2)c1	1	1.1	-2.7	18.0	0.9	-9.4
O=C(NC(=S)Nc1ccccn1)c1cc(-c2ccccc2)nc2ccccc12	.	.	7.5*	.	.	.
CN(NS(=O)(=O)c1ccccc1)c1nc2ccccc2nc1C(F)(F)F	0.1	0	-1.8	-20.2	90.3*	99.2*
COc1ccc(Nc2nnc(SCC(=O)c3cc(C)n(CC4CCCO4)c3C)s2)cc1 (stereo unspecified)	0.4	0.3	0.1	.	58.6*	72.4*
COCCCNC(=S)Nc1ccc2c(c1)OCCO2	.	.	1.1	.	.	.
COc1ccc2c(c1OC)C(=O)N1c3ccccc3C(=O)N(c3ccc(F)cc3)C21 (stereo unspecified)	1	1	-0.5	-4.9	-0.5	-0.1
CN(C)c1ccc(C(CC(=O)c2ccccc2)C2CCCCC2=O)cc1 (stereo unspecified)	.	.	-0.8	.	.	.
S=C(c1ccc2c(c1)OCO2)N1CCCCC1	0.6	0.1	0.0	1.5	38.3	94.4*
COc1ccc(OC)c(S(=O)(=O)NCCOC23CC4CC(CC(C4)C2)C3)c1	.	.	0.8	.	.	.
COC(=O)c1sccc1NC(=O)CSc1ccc(Cl)cc1	0.8	0.9	1.1	.	16.9	5.8
COc1ccc(C(=O)N2N=C3CC(C)(C)OCC3C2c2ccccc2)cc1 (stereo unspecified)	.	.	-0.6	.	.	.
Cc1ccc(N2C(=O)NC(NC(=O)c3ccc(Cl)cc3)(C(F)(F)F)C2=O)cc1 (stereo unspecified)	.	.	-1.2	.	.	.
O=C(CSc1nnc(COc2ccccc2)n1-c1ccccc1)c1ccccc1	0.6	0.6	-3.5	8.3	42.9	38.4
CCOC(=O)C1CCN(c2ccc(C(N)=O)cc2[N+](=O)[O-])CC1	.	.	-1.0	.	.	.
CCOC(=O)CSc1nnc(-c2ccoc2C)n1-c1ccc(OCC)cc1	0.2	0.1	-0.2	-0.4	82.2*	91.6*
CCOC(=O)c1c(NC(=O)CSc2nc3ccccc3s2)sc(C(C)=O)c1C	0.2	0.7	-3.3	.	77.6*	29.2
Cc1ccc(Cl)cc1N1CCN(C(=O)CN2C(=O)c3cccc4cccc2c34)CC1	2*	0.8	1.4	1.6	-103.1	22.0
SMILES	CYP2C9 act	CYP2C19 act	MRP1 act	MRP resist rev	CYP2C9 inh	CYP2C19 inh
CCOc1ccc(-n2ccnc2SCC(=O)NCc2ccc3c(c2)OCO3)cc1	0.4	0.2	-0.6	9.7	64.2*	81.4*
CCCS(=O)(=O)N1CCCC(C(=O)NCCc2ccc(Cl)cc2)C1 (stereo unspecified)	0.4	0.7	-0.4	4.9	55.5*	27.5
COc1ccc(S(=O)(=O)NCC(c2cccnc2)N2CCN(C)CC2)cc1C (stereo unspecified)	.	.	-1.9	-13.9	.	.
COc1ccccc1N1CCN(C(=O)c2cccc3c(=O)c(C)c(-c4ccccc4)oc23)CC1	.	.	-4.3	.	.	.
CC1=C(C)CS(=O)N(S(=O)(=O)c2ccccc2)C1 (stereo unspecified)	0.8	0.8	-2.1	-1.0	22.3	15.3
Cc1ccccc1OCC(O)CN1CCN(CCN2C(=O)c3cccc4cccc(c34)C2=O)CC1 (stereo unspecified)	.	.	3.9	.	.	.
O=C(COC(=O)Cc1ccc(Cl)cc1)Nc1ccc(OC(F)F)cc1	.	.	-1.4	.	.	.
COc1ccc(-c2cc(C(=O)OC3CCOC3=O)c3ccccc3n2)cc1OC (stereo unspecified)	0.2	0.4	-3.1	-19.2	76.9*	55.0*
CCCOc1ccc(OCCNC2CCCC2)cc1	1.1	1.1	-0.3	.	-8.3	-13.0
O=C(CSc1ccccc1Cl)N1CCC(c2nc3ccccc3s2)CC1	0.5	0.6	-4.0	.	45.5	39.3
COc1ccccc1Cn1c(CCCO)nc2ccccc21	0.3	0.2	-2.6	5.9	65.1*	83.6*
CCCCC(CC)CNC(=O)c1ccc2c(c1)OCO2 (stereo unspecified)	0.5	0.7	-0.2	5.6	48.2	26.6
CCCCCn1ccc(=O)c2c(C(F)(F)F)nccc21	.	.	-2.4	-10.9	.	.
O=C(COc1ccccc1Cl)Nc1ccc(Cl)cn1	1	0.9	-4.4	-14.5	-2.8	10.1
COc1ccccc1CP(=O)(c1ccccc1)c1ccccc1	.	.	-2.3	.	.	.
CN(c1ccccc1)S(=O)(=O)c1cccc(NC(=O)Cn2cnc3ccccc3c2=O)c1	0.1	0.4	-2.7	-4.9	94.0*	62.4*
CCOc1ccc(S(=O)(=O)Oc2ccc3ccccc3c2)cc1	.	.	-3.3	.	.	.
O=C(Nc1cc(Sc2ccccn2)cc([N+](=O)[O-])c1)c1ccc([N+](=O)[O-])cc1	0.9	0.9	-1.1	.	13.1	6.9
O=C1C(NS(=O)(=O)c2ccc(Cl)cc2)=C(N2CCCCC2)C(=O)c2ccccc21	.	.	-4.4	.	.	.
CC(C)SC1=NC(C)(C)C=C(/C=C/c2ccc(Cl)cc2Cl)N1	0.4	0.3	-4.7	-1.1	62.5*	69.1*
Cc1ccc(OCc2nnc(SCC(=O)N3c4ccccc4Sc4ccc(Cl)cc43)o2)cc1	.	.	10.8*	.	.	.
O=C(NCc1cccs1)C1CCCN(S(=O)(=O)c2ccc3c(c2)OCO3)C1 (stereo unspecified)	2.1*	0.9	-2.2	-13.2	-110.4	13.5
Cc1ccc2[nH]c(=O)c(CN(CC3CCCO3)C(=S)Nc3ccccc3)cc2c1 (stereo unspecified)	.	.	-4.8	.	.	.

Source: PubChem BioAssay (several laboratories)
